The source made the active and inactive calls. How the source made its calls: active means hit-call score of the fitted dose curve at least 0.9, where 1 is the maximum; inactive means score below 0.9.
Columns and labels:
Details in all cases: mRNA level, 48 h; actives raise or lower the signal
[1] = read-out: Cyclin D1 (CCND1), CCND1 (gene 595); assay: LTEA_HepaRG_CCND1: Life Technologies and Expression Analysis (LTEA) Assay for Cyclin D1 (CCND1) using HepaRG (AID 2283451)
How it was run: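 Differentiated HepaRG cells exposed 48 h in serum-free induction medium to eight half-log concentrations from 100 uM top, 0.5% DMSO, duplicates. CCND1 mRNA measured by Fluidigm TaqMan qRT-PCR, normalised to ACTB, GAPDH, POLR2A; bidirectional fit.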

[2] = read-out: flavin-containing dimethylaniline monooxygenases 3 (FMO3), FMO3 (gene 2328); assay: LTEA_HepaRG_FMO3: Life Technologies and Expression Analysis (LTEA) Assay for flavin-containing dimethylaniline monooxygenases 3 (FMO3) using HepaRG (AID 2283453);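 on AC50: FMO3 transcript by TaqMan qRT-PCR normalized to ACTB GAPDH and POLR2A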
How it was run: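 Eight-point concentration-response in serum-free HepaRG cultures (top 100 uM, 0.5% DMSO, 48 h). Read-out: FMO3 mRNA level normalized to three endogenous control genes, fitted bidirectionally versus vehicle.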

[3] = read-out: Cytochrome P450 (CYP1A1), CYP1A1 (gene 1543); assay: LTEA_HepaRG_CYP1A1: Life Technologies and Expression Analysis (LTEA) Assay for Cytochrome P450 (CYP1A1) using HepaRG (AID 2283454)
How it was run: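 Differentiated human HepaRG cells, after 48 h plating, exposed in duplicate for 48 h in serum-free induction medium to 8 half-log concentrations up to 100 uM in 0.5% DMSO. CYP1A1 mRNA by qRT-PCR, normalized to ACTB/GAPDH/POLR2A; bidirectional fit versus DMSO.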

[4] = read-out: CFLAR gene, CFLAR (gene 8837); assay: LTEA_HepaRG_CFLAR: Life Technologies and Expression Analysis (LTEA) Assay for CFLAR gene using HepaRG (AID 2283455)
How it was run: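 Gain- or loss-of-signal changes in CFLAR transcript were fitted bidirectionally relative to 0.5% DMSO. Cells (HepaRG, duplicate wells) were dosed for 48 h across eight half-log concentrations topping at 100 uM; quantitation by TaqMan qRT-PCR.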

[5] = read-out: Forkhead box O1 (FOXO1), FOXO1 (gene 2308); assay: LTEA_HepaRG_FOXO1: Life Technologies and Expression Analysis (LTEA) Assay for Forkhead box O1 (FOXO1) using HepaRG (AID 2283456)
How it was run: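 Using one lot of HepaRG hepatic cells kept in 0.5% DMSO, the team applied test chemicals in duplicate, half-log dilutions from 100 uM, for 48 h. Expression, normalised to ACTB/GAPDH/POLR2A, was compared with vehicle in either direction.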

[6] = read-out: ABC Transporter (ABCB1), ABCB1 (gene 5243); assay: LTEA_HepaRG_ABCB1: Life Technologies and Expression Analysis (LTEA) Assay for ABC Transporter (ABCB1) using HepaRG (AID 2283460)
How it was run: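 Human liver HepaRG line treated 48 h with up to 100 uM compound (eight half-log points, 0.5% DMSO); ABCB1 mRNA change fitted bidirectionally against DMSO controls.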

[7] = read-out: growth arrest and DNA damage 45 (GADD45B), GADD45B (gene 4616); assay: LTEA_HepaRG_GADD45B: Life Technologies and Expression Analysis (LTEA) Assay for growth arrest and DNA damage 45 (GADD45B) using HepaRG (AID 2283461)
How it was run: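 Differentiated human HepaRG cells in serum-free induction medium exposed 48 h in duplicate to eight concentrations, top 100 uM, half-log steps, 0.5% DMSO. GADD45B mRNA by TaqMan qRT-PCR, normalized to ACTB, GAPDH, POLR2A; bidirectional fit versus DMSO.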

[8] = read-out: ABC Transporter (ABCC3), ABCC3 (gene 8714); assay: LTEA_HepaRG_ABCC3: Life Technologies and Expression Analysis (LTEA) Assay for ABC Transporter (ABCC3) using HepaRG (AID 2283462)
How it was run: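 Differentiated human HepaRG cells exposed 48 h in serum-free induction medium, 0.5% DMSO vehicle, 8-point half-log series to 100 uM in duplicate. ABCC3 mRNA by qRT-PCR, normalised to ACTB, GAPDH, POLR2A; bidirectional fit vs DMSO.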

[9] = read-out: ABC Transporter (ABCB11), ABCB11 (gene 8647); assay: LTEA_HepaRG_ABCB11: Life Technologies and Expression Analysis (LTEA) Assay for ABC Transporter (ABCB11) using HepaRG (AID 2283463)
How it was run: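 Using HepaRG cultures held in 0.5% DMSO, chemicals were tested at half-log dilutions from 100 uM for 48 h. Induction or suppression of ABCB11 mRNA, normalized to ACTB, GAPDH and POLR2A, was fitted bidirectionally against vehicle.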

[10] = read-out: ABC Transporter (ABCC2), ABCC2 (gene 1244); assay: LTEA_HepaRG_ABCC2: Life Technologies and Expression Analysis (LTEA) Assay for ABC Transporter (ABCC2) using HepaRG (AID 2283464)
How it was run: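 Differentiated HepaRG cells in serum-free induction medium exposed 48 h to eight half-log concentrations up to 100 uM, 0.5% DMSO, in duplicate. ABCC2 mRNA measured by qRT-PCR (TaqMan, Fluidigm), normalized to ACTB, GAPDH and POLR2A. Fitted in both directions against DMSO.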

[11] = read-out: Broad substrate specificity ATP-binding cassette transporter ABCG2 (Homo sapiens) (UniProt Q9UNQ0); assay: LTEA_HepaRG_ABCG2: Life Technologies and Expression Analysis (LTEA) Assay for ABC Transporter (ABCG2) using HepaRG (AID 2283465)
How it was run: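 Gene expression of ABCG2 in HepaRG liver cells is quantified by qRT-PCR following 48 h exposure across an eight-point series topping at 100 uM. Values come from bidirectional fitting relative to DMSO vehicle.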

[12] = read-out: ATP-citrate lyase (ACLY), ACLY (gene 47); assay: LTEA_HepaRG_ACLY: Life Technologies and Expression Analysis (LTEA) Assay for ATP-citrate lyase (ACLY) using HepaRG (AID 2283466)
How it was run: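 ACLY expression changes in human HepaRG liver cells are quantified by qRT-PCR after 48 h exposure to test chemicals (maximum 100 uM, half-log steps). Values are fitted in both directions relative to 0.5% DMSO vehicle.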

[13] = read-out: Peroxisomal acyl-coenzyme A oxidase 1 (ACOX1) gene, ACOX1 (gene 51); assay: LTEA_HepaRG_ACOX1: Life Technologies and Expression Analysis (LTEA) Assay for Peroxisomal acyl-coenzyme A oxidase 1 (ACOX1) gene using HepaRG (AID 2283467)
How it was run: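 Human HepaRG hepatic cultures, 48 h treatment with test chemicals up to 100 uM. ACOX1 expression read by qRT-PCR relative to 0.5% DMSO vehicle.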

[14] = read-out: Alkaline Phosphatase, Placental (ALPP) gene, ALPP (gene 250); assay: LTEA_HepaRG_ALPP: Life Technologies and Expression Analysis (LTEA) Assay for Alkaline Phosphatase, Placental (ALPP) gene using HepaRG (AID 2283468)
How it was run: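 HepaRG cells plated 48 h, then exposed in duplicate for 48 h in serum-free induction medium to 8-point half-log series from 100 uM in 0.5% DMSO. ALPP mRNA by TaqMan qRT-PCR, normalized to ACTB/GAPDH/POLR2A; bidirectional fit versus DMSO.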

[15] = read-out: Bcl-2 (BAD) gene, BAD (gene 572); assay: LTEA_HepaRG_BAD: Life Technologies and Expression Analysis (LTEA) Assay for Bcl-2 (BAD) gene using HepaRG (AID 2283469)
How it was run: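 Activity values reflect up- or down-regulation of BAD mRNA in human HepaRG hepatic cells treated 48 h in serum-free medium, with eight-point half-log dosing capped at 100 uM and 0.5% DMSO vehicle.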

[16] = read-out: Bcl-2 (BAX) gene, BAX (gene 581); assay: LTEA_HepaRG_BAX: Life Technologies and Expression Analysis (LTEA) Assay for Bcl-2 (BAX) gene using HepaRG (AID 2283470)
How it was run: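 qRT-PCR read-out of BAX mRNA, normalized to three housekeeping genes, after 48 h chemical exposure of human HepaRG cells in serum-free induction medium; eight-point half-log series, top 100 uM, 0.5% DMSO vehicle; bidirectional fit versus DMSO.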

[17] = read-out: growth arrest and DNA damage 45 (GADD45A), GADD45A (gene 1647); assay: LTEA_HepaRG_GADD45A: Life Technologies and Expression Analysis (LTEA) Assay for growth arrest and DNA damage 45 (GADD45A) using HepaRG (AID 2283458)
How it was run: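 HepaRG, 48 h exposure, 8 conc. (top 100 uM, half-log steps), 0.5% DMSO vehicle, duplicates. Read-out: qRT-PCR mRNA level, housekeeping-normalized (ACTB/GAPDH/POLR2A). Curves fit bidirectionally vs DMSO baseline.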

[18] = read-out: Forkhead box O3 (FOXO3), FOXO3 (gene 2309); assay: LTEA_HepaRG_FOXO3: Life Technologies and Expression Analysis (LTEA) Assay for Forkhead box O3 (FOXO3) using HepaRG (AID 2283459)
How it was run: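 Gene-expression endpoint: FOXO3 transcript level by qRT-PCR in HepaRG cultures treated 48 h with chemicals up to 100 uM (half-log, 0.5% DMSO vehicle).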

Measured: AC50

Sequence of Broad substrate specificity ATP-binding cassette transporter ABCG2 (Homo sapiens) (Q9UNQ0 whole entry, looked up): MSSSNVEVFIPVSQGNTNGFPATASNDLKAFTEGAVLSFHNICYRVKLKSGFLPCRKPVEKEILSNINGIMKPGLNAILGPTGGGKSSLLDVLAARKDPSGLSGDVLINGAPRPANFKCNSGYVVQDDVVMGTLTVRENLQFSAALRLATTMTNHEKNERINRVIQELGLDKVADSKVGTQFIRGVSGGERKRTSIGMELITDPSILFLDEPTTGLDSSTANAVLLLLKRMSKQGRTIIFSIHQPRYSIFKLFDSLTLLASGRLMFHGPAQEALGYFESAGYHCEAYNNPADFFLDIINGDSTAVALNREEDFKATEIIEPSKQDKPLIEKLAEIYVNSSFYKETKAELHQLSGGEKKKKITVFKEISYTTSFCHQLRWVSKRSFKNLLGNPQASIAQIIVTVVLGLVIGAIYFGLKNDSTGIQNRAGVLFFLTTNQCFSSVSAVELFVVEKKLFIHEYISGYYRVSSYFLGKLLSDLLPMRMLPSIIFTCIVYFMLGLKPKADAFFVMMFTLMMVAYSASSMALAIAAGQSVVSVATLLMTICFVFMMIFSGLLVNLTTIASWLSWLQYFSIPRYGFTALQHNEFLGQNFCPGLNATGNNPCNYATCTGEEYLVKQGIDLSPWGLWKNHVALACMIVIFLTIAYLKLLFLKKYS

CSC(=O)c1c(C(F)F)nc(C(F)(F)F)c(C(=O)SC)c1CC(C)C
inactive: [1] | [4] | [5] | [6] | [7] | [8] | [11] | [13] | [15] | [16]
active: [2] 86.8 µM | [3] 17.1 µM | [9] 49.8 µM | [10] 9.66 µM | [12] 77.9 µM | [14] 49.8 µM

CN=C=S
inactive: [1] | [2] | [3] | [4] | [5] | [17] | [18] | [6] | [7] | [9] | [10] | [11] | [12] | [13] | [14] | [15] | [16]

CC1(C)C(C=C(Cl)Cl)C1C(=O)OC(C#N)c1cccc(Oc2ccccc2)c1 (stereo not given)
active: [3] 28.8 µM | [6] 50 µM | [11] 10.8 µM
inactive: [1] | [2] | [4] | [5] | [18] | [7] | [8] | [9] | [10] | [12] | [13] | [14] | [15] | [16]

C=C(C)CN(CC)c1c([N+](=O)[O-])cc(C(F)(F)F)cc1[N+](=O)[O-]
inactive: [1] | [2] | [4] | [5] | [6] | [7] | [9] | [10] | [11] | [12] | [13] | [14] | [15] | [16]
active: [3] 44.4 µM

Clc1cccc(C(Cl)(Cl)Cl)n1
inactive: [1] | [2] | [3] | [4] | [5] | [18] | [6] | [7] | [8] | [9] | [10] | [11] | [12] | [13] | [14] | [15] | [16]

CC(C)N1C(=O)c2ccccc2NS1(=O)=O
inactive: [1] | [2] | [3] | [4] | [5] | [6] | [7] | [8] | [9] | [10] | [11] | [12] | [13] | [14] | [15] | [16]

CC(C)Oc1cccc(NC(=O)c2ccccc2C(F)(F)F)c1
active: [3] 81.6 µM | [6] 50 µM
inactive: [1] | [2] | [4] | [5] | [17] | [7] | [8] | [9] | [10] | [11] | [12] | [13] | [14] | [15] | [16]

Source: PubChem BioAssay (EPA / NIEHS)
